ChEMBL document CHEMBL4513216, “Probing the Open Global Health Chemical Diversity Library for Multistage-Active Starting Points for Next-Generation Antimalarials” (ACS Infect Dis, 2020)
Among all 69,000 compounds or so, about 8,600 (12%) showed an effect of 50% or more. This is one part of a sample in which strong results are shown more often than they occur.

These compounds were tested on Plasmodium berghei (assay: Screen against P. berghei liver stage (PbLuc), transformed with Luciferase, at 10uM). Settings: tested at 10 uM.
Format: functional, HepG2

Row | SMILES | INHIBITION
1 | Cc1cnn(C2CCCN(C(=O)CCNS(C)(=O)=O)C2)c1 (stereo not given) | 19.2%
2 | CN(c1ccc(C(=O)NCCN2CCOCC2)c(Cl)c1)S(C)(=O)=O | 38.5%
3 | CSc1nccc(N2CCC(NCc3nc(C)cc(C)n3)CC2)n1 | 8.7%
4 | COc1cccc(CNc2nnc(C(C)(C)C)o2)c1OC | 7.22%
5 | Cc1ccccc1C1(C(=O)NCCN(C)C)CCOCC1 | 18.9665%
6 | c1ccc(-c2nnc(N3CCCC4(CCOC4)C3)s2)cc1 (stereo not given) | 56.5%
7 | Cc1cc(NC(=O)N(Cc2ccc(C#N)cc2)C(C)C)no1 | 6.33%
8 | Cc1cc(C)c(CNC(=O)NCCC2CCCO2)c(=O)[nH]1 (stereo not given) | 1.82%
9 | Cc1[nH]c2ccccc2c1-c1ccnc(N[C@@H](C)CO)n1 | 85.7%
10 | O=C1N(Cc2cccnc2)CCC12CCCN(c1ncccn1)C2 (stereo not given) | 87.2%
11 | COCCN1C[C@@H]2OCCN(c3ccnc(N(C)C)n3)[C@@H]2C1 | -16.9%
12 | CNc1nc2c(s1)C(=O)CN(C(=O)NCCc1ccccc1)C2 | 23.4%
13 | O=C(NCCN1CCCCCC1)c1n[nH]c(=O)c2ccccc12 | 4.71%
14 | CNC(=O)C1CCN(c2ncc3c(n2)CCN3c2ccccc2)C1 (stereo not given) | -105%
15 | CCN(Cc1ccc(O)c(C(=O)O)c1)CC1CCCO1 (stereo not given) | 42.3%
16 | COCCNc1nc(C)nc2c1CCN(CC1CCC(N)CC1)CC2 (stereo not given) | 26.6%
17 | CNC(=O)c1cc(C)n(-c2ccccc2)n1 | 36.2%
18 | COCCN1C(=O)CCC12CCCN(Cc1ccccc1F)C2 (stereo not given) | 44.5%
19 | CCc1c(C)nc(N)nc1NCCSCc1[nH]cnc1C | 69.4%
20 | Cc1nccn1CCC1CCN(C(C)C)CC1 | 38.8%
21 | CSCC[C@H](NC(=O)CCn1cc(C(C)=O)c2ccccc21)C(=O)O | -35.7%
22 | O=C(O)c1c(-c2cccnc2)ncc2c1CCN(Cc1ccccn1)C2 | -33.9%
23 | Cn1cc(C(=O)N[C@@H]2CN(Cc3ccoc3)[C@@H]3CCCO[C@@H]32)cn1 | 35.8%
24 | Cn1nccc1CN1CCOC(c2cccc(Nc3ccccn3)n2)C1 (stereo not given) | 78.6%
25 | COc1c(CNCCNC(=O)c2ccc(C)cc2)c(C)nn1C | 52.7%

Row | SMILES | INHIBITION
26 | CCN1CCCC1CNC(=O)Cc1c(-c2ccc(Cl)cc2)n[nH]c1C (stereo not given) | 14.4%
27 | O=C(c1cc[nH]n1)N1CC[C@@H]2CN(Cc3ccccc3)S(=O)(=O)[C@@H]2CC1 | -23.3%
28 | Cc1csc(C(C)(C)NCCNS(C)(=O)=O)n1 | -1.75%
29 | O=C(c1cnccn1)N1CCCC2(CCN(Cc3cccnc3)C2)C1 (stereo not given) | -19.5%
30 | Nc1nc2c(c(NCC(c3cccnc3)N3CCOCC3)n1)CCCC2 (stereo not given) | -21.3%
31 | CN(Cc1cccc(C#N)c1)C(=O)C1CC(c2cccc(F)c2)=NO1 (stereo not given) | 8.38%
32 | Cn1cnc2c1CCN(Cc1nc(-c3ccsc3)no1)C2 | 52.7%
33 | Cc1cc(CNC(=O)Nc2cccc(COCCOC(C)C)c2)no1 | 29.5%
34 | N#Cc1cccc(OCCN2CCCC2C(=O)NCC(F)(F)F)c1 (stereo not given) | 2.93%
35 | O=S(=O)(c1ccc(-c2cnco2)cc1)N1CCCC2(CCNCC2)CC1 | 52.7%
36 | N#Cc1cccnc1N1CCCC(CO)(CCOc2ccccc2)C1 (stereo not given) | 23.8%
37 | COCC(=O)N1CCc2cccc(S(=O)(=O)N3CCOCC3)c2C1 | 33.9%
38 | Cn1cc(-c2nnn3c2COC(CNCc2ccccn2)C3)cn1 (stereo not given) | 46.3%
39 | CN(C)c1cc(CNC(=O)c2cccc(F)c2)ccn1 | 24%
40 | O=C(NCc1cnn2ccccc12)NC1CCCC1 | -16.4%
41 | Cc1ncsc1CN1C[C@@H]2CCCO[C@@H]2[C@H](N(C)C(C)C)C1 | 50.7%
42 | CCCC(O)CN1CCC(=O)N(CCOC)Cc2cc3c(cc21)OCO3 (stereo not given) | 22.2%
43 | Cn1nc(CNC(=O)c2ccc(OC(F)(F)F)cc2)c2c1CCOC2 | -6.42%
44 | Cc1nn(C)c2nc(N(C)CCN(C)C3CCCC3)sc12 | 39.9%
45 | CSCc1noc(CNC(=O)C2CCN(C3CCCCC3)CC2)n1 | 53.9%
46 | c1cnc(N2CCO[C@H]3CN(Cc4ccsc4)C[C@H]32)nc1 | 42.7%
47 | CCN(C)c1ncnc2c1CCN(Cc1ccc(OC)cc1)CC2 | 34.1%
48 | Cc1ccc2oc(CNC(C)c3nnc4n3CCCC4)cc2c1 (stereo not given) | 50.1%
49 | Cc1ocnc1C(=O)N(C)[C@@H]1CC[C@@H](Oc2ccccc2)[C@@H]1O | 16.2%
50 | c1ccc(-n2ccc(CNCC3CCCN3c3cccnn3)n2)cc1 (stereo not given) | 16.9%
